Reference: PubChem BioAssay AID540308 (The Scripps Research Institute Molecular Screening Center, 2011)
The whole screen tested about 360,000 compounds, of which about 3,500 (0.97%) were called active. The sample as a whole holds a higher share of actives than the screen did. Unmarked numbers belong to inactive results.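 The calls were made as follows: active = activation above a per-plate cutoff, the mean activation of sample wells on that plate plus 3 SD (cut at about 8% in these data); inactive = the rest.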

target: Melanocortin receptor 4 (Homo sapiens) (UniProt P32245); assay: activators of MC4R beta-arrestin recruitment – cell-based, luminescence, agonist arm of biased-ligand search, primary screen (AID 540308); conditions: U2OS MC4R beta-arrestin complementation, at 8.9 µM, active compounds read high, percent of melanotan II response, DMSO zero
Sequence (P32245 whole entry, looked up): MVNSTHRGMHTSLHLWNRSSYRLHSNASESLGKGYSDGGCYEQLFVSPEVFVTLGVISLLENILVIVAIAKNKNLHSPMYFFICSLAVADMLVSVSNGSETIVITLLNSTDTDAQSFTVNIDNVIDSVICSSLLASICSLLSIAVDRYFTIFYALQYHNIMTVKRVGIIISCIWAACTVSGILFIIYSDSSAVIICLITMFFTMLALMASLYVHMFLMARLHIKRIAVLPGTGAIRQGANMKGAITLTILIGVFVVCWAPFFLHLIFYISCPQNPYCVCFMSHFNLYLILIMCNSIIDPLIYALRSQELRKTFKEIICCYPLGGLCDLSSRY

Row | SMILES | activation
1 | CCc1nc2c(OCCOc3ccccc3)cccn2c1N(C)C(=O)c1ccccc1F | -0.99%
2 | COc1cc2ccccc2cc1C(=O)Nc1ccncc1 | -0.89%
3 | N#Cc1nc(-c2cccc3ccccc23)oc1N | -1.15%
4 | CCOCCC(=O)Nc1ccc2c(c1)c(=O)n(C)n2-c1ccc2ccccc2c1 | -1.1%
5 | CCOC(=O)c1c(C)oc2cc(Sc3ccccc3)c(O)c(O)c12 | 2.95%
6 | CCCCCNC(=O)c1cccnc1SCC(=O)Nc1ccccc1OC | -0.84%
7 | CCNC(=S)Nc1ccc2c(c1)c(=O)n(C)n2Cc1ccc(Cl)cc1 | -1.45%
8 | CC1=C(C/C=C(\C)CCCC(C)CCCC(C)CCCC(C)C)C(=O)c2ccccc2C1=O (centres undefined) | -1.56%
9 | CC1(C(=O)Nc2cccc(Oc3ccccc3)c2)CCN1Cc1ccccc1Cl (centres undefined) | -1.51%
10 | C=CCN(CC=C)S(=O)(=O)c1ccc(C(=O)Nc2nc3c(s2)CCc2ccccc2-3)cc1 | 1.77%
11 | COc1ccc2oc(=O)cc(-c3cc4ccccc4o3)c2c1 | 8.24% (active)
12 | COC(=O)CSc1nnc(-c2cccnc2)o1 | -1.17%
13 | Cc1ccc(NC(=O)NC(=O)N(C2CCCCC2)S(=O)(=O)c2ccccc2)cc1 | 9.21% (active)
14 | CCOC(=O)c1c(NC(=O)C2CCN(S(=O)(=O)c3ccc(Cl)cc3)CC2)sc2c1CCCC2 | 2.72%
15 | COC(=O)c1sccc1NC(=O)c1cc(OC)c(OC)c(OC)c1 | 10.6% (active)
16 | O=C(Nc1cccn(Cc2ccccc2Cl)c1=O)NC1CCCCC1 | -3.02%
17 | CC(=O)Nc1cccc(-c2ccnc3c2CC(C)(C(=O)NCc2ccco2)O3)c1 (centres undefined) | 0.36%
18 | CCCNC(=O)c1cc(C2CCCCN2C(=O)OC)on1 (centres undefined) | -0.19%
19 | COc1ccc(C)c(Cn2c(-c3nonc3N)nc3ccccc32)c1 | 12.1% (active)
20 | CN(C)c1cccc(NC(=O)c2ccc(-c3ccc(F)c(F)c3)c3ccoc23)c1 | 0.91%
21 | Cc1cccnc1C(NC(=O)C1CCN(Cc2ccc(Cl)c(Cl)c2)CC1)c1ccc(Cl)cc1 (centres undefined) | -0.01%
22 | CCN1C[C@@H]2[C@@H]3C(=O)N(Cc4ccccc4)C(=O)[C@@H]3[C@](Cc3ccccc3)(C(=O)OC)N2C1=NC1CCCCC1 | 13.2% (active)
23 | CCN(CC(=O)Nc1c(F)cccc1F)C(=O)c1ccc(S(=O)(=O)N2CCCCC2)cc1 | -2.71%

Row | SMILES | activation
24 | COc1ccc(C(=O)N2CCCCC2c2cc(C(=O)Nc3ccc(F)c(Cl)c3)no2)cc1 (centres undefined) | 2.26%
25 | Cc1ccccc1S(=O)(=O)NC(=O)C1(C)CCN1C(=O)C1(c2ccccc2)CCCC1 (centres undefined) | -0.26%
26 | CCNC(=O)C1(C)CCCN1C(=O)c1ccc(N(C)C)cc1 (centres undefined) | -0.82%
27 | COc1ccc(CC(=O)Nc2c(C(N)=O)oc3ccccc23)cc1 | -1.72%
28 | O=C(Nc1nnc(Cc2ccc(Cl)cc2)s1)c1ccncc1 | -0.7%
29 | O=C(c1cc(C2CCCCN2S(=O)(=O)c2ccccc2)on1)N1CCOCC1 (centres undefined) | 0.01%
30 | COc1ccc(Sc2ccc(NC(=O)c3cccc(Cl)c3)cc2C#N)cc1 | -0.48%
31 | CCCOc1ccc(F)cc1-c1cc(C(=O)NCc2ccc(F)cc2)[nH]n1 | 0.57%
32 | CCc1nc2c(OCc3ccc(C(=O)OC)cc3)cccn2c1N(C)C(=O)C(C)C | 1.62%
33 | COc1ccc(S(=O)(=O)N2CCC(C(=O)OCC(=O)c3ccccc3)CC2)cc1[N+](=O)[O-] | 31.7% (active)
34 | CC1(C(=O)NS(=O)(=O)c2ccccc2Cl)CCN1C(=O)c1cccc(F)c1 (centres undefined) | -0.15%
35 | O=C(O)c1cscn1 | -0.73%
36 | CN(C)CCCOc1ccc(-c2ccc3nccn3c2)cn1 | -1.74%
37 | COc1ccc2sc(-c3ccc(S(C)(=O)=O)cc3)c(C#Cc3cncn3C)c2c1 | 35.2% (active)
38 | CC(=O)Nc1cc(-c2ccccc2N(C)C)cn2c(-c3ccc(F)c(Cl)c3)cnc12 | 25.4% (active)
39 | COC(=O)c1sccc1NC(=O)CCC1CCCC1 | 10.9% (active)
40 | COc1ccc(Cn2cccc(NC(=O)Nc3ccc(C#N)cc3)c2=O)cc1 | 8.99% (active)
41 | COc1ccc(O)c(/C=N/N=C/c2cccc([N+](=O)[O-])c2)c1 | -0.29%
42 | CCOC(=O)c1c(NC(=O)CNC2CCCc3ccccc32)sc(C(N)=O)c1C (centres undefined) | 8.65% (active)
43 | O=C(CN1CCN(Cc2ccccc2)CC1)NC(c1ccccc1)c1ccccc1 | 1.85%
44 | CCOC(=O)c1c(C)[nH]c(C(=O)NCCN2CCOCC2)c1C | -1.01%
45 | COc1cccc(NC(=S)NC(=O)c2c(Cl)c(C)nn2C)c1 | 16.6% (active)
46 | Cc1ccc2nc(-c3ccccn3)cc(C(=O)Nc3ccc4c(c3)OCO4)c2c1 | 8.55% (active)

Row | SMILES | activation
47 | COc1cccc(C(NC(C)=O)c2nc(-c3ccccc3OC)cs2)c1 (centres undefined) | -0.26%
48 | CC(C)c1ccc2c(c1)c(SC(C)(C)C)c(CC(C)(C)C(=O)O)n2Cc1ccc(Cl)cc1 | 15.9% (active)
49 | CCCCN(C=O)c1c(CC)nc2c(OCCC3CCCCC3)cccn12 | -0.53%
50 | CCCCc1ccc(S(=O)(=O)NC(=O)C2(C)CCN2C(=O)c2c(C)noc2C)cc1 (centres undefined) | -2.14%
51 | CC(=O)Nc1ccc(NC(=S)NC(=O)c2ccc([N+](=O)[O-])c(C)c2)cc1 | 0.22%
52 | COc1ccc(NC(=O)CCCC2CCCCC2)c(OC)c1 | -1.23%
53 | CCCNC(=O)C1(C)CCN(Cc2csc(-c3ccc(Cl)cc3)n2)C1 (centres undefined) | -0.8%
54 | CCCNC(=O)C1(C)CCCN(C(=O)c2cccc(OC(C)=O)c2C)C1 (centres undefined) | -0.89%
55 | CCNC(=O)C1CCCN(C(=O)c2ccc(OC)cc2OC)CC1 (centres undefined) | 0.47%
56 | CC1(C(=O)Nc2ccccc2Br)CCN1C(=O)CC1CC1 (centres undefined) | 1%
57 | COCCNC(=O)C1(C)CCCN(Cc2cccc(F)c2)C1 (centres undefined) | -0.59%
58 | CC(=O)Nc1ccc(-c2ccnc3c2CC(C(=O)NC(C)C)O3)cc1 (centres undefined) | -1.59%
59 | COc1ccc(C(C)C)cc1-c1ccc2nncn2c1 | 0.08%
60 | COc1cc(C#Cc2ccc3cc(CCCO)oc(=O)c3c2)cc(OC)c1 | -2.63%
61 | Cn1c(SCC(=O)Nc2cccc(NC(=O)c3cccs3)c2)nnc1-c1ccncc1 | 0.46%
62 | N#Cc1cccc(NC(=O)c2cc(C3CCCCN3C(=O)CCc3ccccc3)on2)c1 (centres undefined) | -1.43%
63 | CC(=O)Nc1cnc(-c2ccc(O)cc2C)cn1 | -2.1%
64 | O=C(COC(=O)Cn1cnc2ccccc21)Nc1cccc2c1C(=O)c1ccccc1C2=O | -2.17%
65 | Cc1ccc(-n2nc3cc(Cl)c(NC(=O)c4ccco4)cc3n2)cc1 | 9.62% (active)
66 | CCCCOC(=O)c1[nH]c(C)c(C(=O)OC)c1C | -0.04%
67 | COc1ccccc1NC(=O)Nc1nc(CC(=O)Nc2ccccc2F)cs1 | -1.3%
68 | O=C(CN1C(=O)/C(=C\c2ccccc2F)SC1=S)Nc1nc2ccccc2s1 | 0.77%
69 | COc1ccc(NC(=O)c2cc(-c3ccc(C)o3)nc3ccccc23)cc1 | 9.46% (active)

Row | SMILES | activation
70 | O=c1c2c(-c3ccccc3)ccnc2[nH]n1-c1ccccc1 | -0.95%
71 | Cc1ccc(/C=N/NC(=O)COc2ccccc2-c2ccccc2)cc1 | 1.38%
72 | O=C(Nc1ccc(OCCO)cc1)c1csc([C@H]2C[C@H](O)[C@@H](CO)O2)n1 | 1.86%
73 | CCSc1nnc(-c2cc3c(s2)-c2ccccc2CC3)o1 | -0.34%
74 | Cc1nc(C(F)(F)F)ccc1C(=O)N1CCC1(C)C(=O)NS(=O)(=O)c1ccc(F)cc1F (centres undefined) | 1.24%
75 | COc1cc(C(=O)OC(C)C(=O)NCC2CCCCC2)cc(NC(=O)c2ccco2)c1OC (centres undefined) | 13.3% (active)
76 | COc1ccccc1CNc1nc(Nc2ccccc2Cl)c2sccc2n1 | 0.15%
77 | C=CCn1c(SCC(=O)c2ccc(Br)cc2)nnc1C(C)NC(=O)Cc1ccc(OC)cc1 (centres undefined) | 9.94% (active)
78 | COc1cccc(C(NC(C)=O)c2nc(-c3cnc4ccccc4c3)cs2)c1 (centres undefined) | -2.35%
79 | Cc1ccc(OCC(=O)Nc2ccc(NC(=O)c3cccs3)cc2)c(C)c1 | 2.63%
80 | CCCc1cc(C(=O)Nc2ccc(Cl)cn2)cs1 | 3.75%
81 | COC(=O)c1ccc(CN2C(=O)C(Cc3ccccc3)ON=C2c2ncccc2C)o1 (centres undefined) | 0.08%
82 | C/C(=N\Nc1ccc(Cl)nn1)c1ccccc1O | -0.38%
83 | CCc1ccc(-c2cc(C(=O)NN3CCN(C)CC3)c3ccccc3n2)cc1 | -0.59%
84 | Cc1noc(C)c1-c1ccc(C(=O)NCc2ccncc2)c2occc12 | -0.03%
85 | Cc1ccc(C(=O)Cn2cc([N+](=O)[O-])nc2C)cc1 | -1.74%
86 | O=C(CN1CCOCC1)N/N=C/c1ccc(-c2ccc(Br)cc2)o1 | -3.54%
87 | CS(=O)(=O)/C(C#N)=C/c1cccn1S(=O)(=O)c1ccc([N+](=O)[O-])cc1 | -0.77%
88 | CCCS(=O)(=O)NC(=O)C1(C)CCCN(C(=O)c2ccnc(Cl)c2)C1 (centres undefined) | -0.96%
89 | COc1cc(OC)c(C(=O)OCC(=O)N2CC(=O)Nc3ccccc32)cc1OC | -2.02%
